SARS PLP yeast: inhibitors of SARS-CoV papain-like protease in yeast; S. cerevisiae expressing SARS-CoV PLpro, growth rescue; Potency, µM (highest dose often 32.9 µM), without a hit: at the highest dose activity, positive = growth rescue, actives largely listed as activators; 330,000 tested, 0.19% active; AID 485353; note: 0% is about no effect; nearly all actives have a fitted effect of over 55% in size
NS1 inh: influenza NS1 inhibition | Potency, µM (doses to about 46.1 µM), without a hit: at the highest dose activity, positive = more growth | 270,000 tested, 0.4% active | AID 2326; note: actives are rising curves; nearly all actives have a fitted effect of over 50% in size
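Read-out: OD600 growth recovery of NS1-expressing budding yeast. Cells grown overnight at 30C in -URA glucose medium, washed, resuspended and diluted 1:100 in 2% galactose assay medium, pH 6.0. Same strain lacking NS1 served as positive control.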
Pf growth 48h: inhibits P. falciparum growth in the first generation, 48 h. AID 504832. P. falciparum luciferase growth in erythrocytes, 48 h. Potency, µM (series often up to 28.7 µM), inactives show at the top dose activity change, negative = inhibition, most hits filed as inhibitors. 310,000 tested, 5.9% active; active = well fitted inhibition curve with a large enough effect; inconclusive = small, poorly fitted or top-dose-only effect, or another doubt; inactive = no such curve, though single readings can be large or run the other way; note: % is set by controls: 0 for no effect and ±100 for the full control effect
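A one-generation exposure of luciferase-tagged malaria parasites in RPMI 1640/Albumax erythrocyte culture, 37 C and 5% CO2. Inhibition is inferred from decreased luminescence after adding detection reagent.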
RE007 growth inh: less growth of the S. pombe RE007 Vpr strain; AID 651644; Potency, µM (doses to about 92.2 µM), inactives show at the top dose activity change, negative = less growth, usual class: inhibitors; 360,000 tested, 0.21% active; S. pombe RE007 Vpr strain, BacTiter-Glo ATP luminescence, 24 h; active = well fitted falling curve with a large enough effect; inconclusive = small, poorly fitted or top-dose-only effect; inactive = no such curve, though single readings can be large or run the other way; note: % is set by controls: 0 for no effect and ±100 for the full control effect; nearly all actives have a fitted effect of over 50% in size
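Fission yeast strain RE007, carrying one chromosomally integrated HIV-1 vpr copy, was seeded at OD 0.01 in PMG+AL medium with 23 nL pinned compound. After 24 h at 30 °C and 99% humidity, viability was read by BacTiter-Glo luminescence.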
Pf growth 96h: inhibits malaria parasite growth, 96 h; P. falciparum luciferase reporter growth, 96 h; Potency, µM (top dose mostly 28.7 µM), for inactives: at the top dose activity change, negative = inhibition, usual class: inhibitors; 320,000 tested, 6.9% active; AID 504834; active = well fitted inhibition curve with a large enough effect; inconclusive = small, poorly fitted or top-dose-only effect, or another doubt; inactive = no such curve, though single readings can be large or run the other way; note: % is set by controls: 0 for no effect and ±100 for the full control effect
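Two-generation exposure (96 h) targets delayed-death phenotype. Reporter parasites carrying integrated firefly luciferase, in red cells at 2% hematocrit and 0.05% parasitemia final, kept at 37 C, 5% CO2; luminescence loss indicates inhibition.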
Numbers without * were called inactive; ? = inconclusive; . = no result shown; [ ] = dose if it differs, or a comment. Hits are enriched below; roughly 9.5% of the tested compounds scored in any of these assays. Unless noted, calls come from the whole dose curve. Potency is the fitted concentration of half-maximal effect.

SMILES | SARS PLP yeast | NS1 inh | Pf growth 48h | RE007 growth inh | Pf growth 96h
COc1ccc(N2C(=O)[C@@H]3[C@H](C2=O)[C@H]2c4ccccc4C=CN2[C@@H]3C(C)=O)cc1 | -2% | 9% | -9% | . | -10%
COc1ccccc1CN1CC(C(=O)NCc2cccc(Cl)c2)CCC1=O (configuration not stated) | ? | -2% | 6% | -4% | -2%
Cc1cc(Nc2ccc(F)cc2Cl)n2nc(C)nc2n1 | -1% | -7% | . | 7% | 17%
Nc1c(C(O)(C(F)(F)F)C(F)(F)F)cc(C(O)(C(F)(F)F)C(F)(F)F)c2ccccc12 | -21% | -7% | 9.3µM* | -12% | ?
CN(Cc1ccccc1)C(=O)c1oc(=O)c2ccccc2c1-c1ccccc1 | -19% | -7% | -18% | 11% | -29%
Fc1ccc(CNc2ncccn2)cc1 | 0% | -3% | 18% | 21% | -21%
CC(=O)NC(=S)Nc1ccccc1C(=O)NC1CCCCC1 | -3% | 8% | -30% | 4% | 8.3µM*
CCCOc1ccc(-c2nc(C#N)c(NCCCn3ccnc3)o2)cc1 | 4% | 4% | 10µM* | 5% | 7.4µM*
COc1ccc(/C=N/NC(=O)C(=O)N2CCCCCC2)cc1O | ? | -8% | 0% | -14% | -100%
Cn1c(NC(=S)Nc2ccccc2)nc2ccccc21 | 8.9µM* | 7% | ? | 1% | ?
COc1ccc(N2CCc3c(C)nc4c(OC)cc(OC)cc4c32)c(OC)c1 | -4% | 9% | ? | 3% | 15µM*
CN(C(=O)CSc1nnc(-c2ccco2)n1C)C1CCCCC1 | 10% | . | ? | -5% | -7%
N=S(=O)(O)Cc1noc2ccccc12 | . | -4% | . | . | .
CCOC(=O)c1c(NC(=O)C2COc3ccccc3O2)sc2c1CCN(Cc1ccccc1)C2 (configuration not stated) | -56% | -11% | 4.7µM* | -13% | 2.3µM*
Cc1cc(Br)c(NC(=O)CCNC(=O)OCc2ccccc2)cc1C | -13% | -10% | 0% | 0% | -16%
CCOc1ccccc1OCCCC(=O)NNC(=O)c1cc(C)oc1C | 2% | . | -1% | 7% | 6%
COc1cc(CC(=O)N2CCN(S(=O)(=O)c3ccc(C)cc3)CC2)cc(OC)c1OC | 5% | . | . | 6% | .
Cc1cc(OCC(F)(F)C(F)(F)C(F)(F)C(F)(F)C(F)(F)C(F)F)nc(N)n1 | -1% | 0% | 35% | 4% | -2%
Cc1c2cnn(CC(=O)N3CCOCC3)c(=O)c2c(C)n1Cc1ccccc1F | -6% | 11% | 1% | -7% | ?
COc1ccc(OC)c(-c2csc(N(Cc3ccco3)C(=O)c3cccs3)n2)c1 | 8% | -9% | 9.3µM* | -14% | ?
CC1=C(C(N)=O)C(c2cccs2)n2ncnc2N1 (configuration not stated) | -4% | 0% | ? | 4% | 73%
CC(Sc1ncnc2sc(-c3ccccc3)cc12)C(=O)NCC1CCCO1 (configuration not stated) | -9% | . | ? | 2% | ?
CCOC(=O)c1cccc(C(=O)OCC)n1 | -1% | -1% | 11% | 5% | 3%
CC(C)(C)c1ccc(C(=O)N2CCC(=O)N(C(COCc3ccccc3)Cc3ccccc3)CC2)cc1 (configuration not stated) | -20% | 10% | 9.3µM* | -2% | 12µM*
O=C(N/N=C/c1cccc(OC(=O)c2cccc(Br)c2)c1)c1ccncc1 | -2% | -2% | 35% | 0% | 106%
SMILES | SARS PLP yeast | NS1 inh | Pf growth 48h | RE007 growth inh | Pf growth 96h
C[C@@H]1CN([C@H](C)CO)C(=O)Cc2cc(NC(=O)Cn3cnnn3)ccc2O[C@@H]1CN(C)Cc1ccc(Cl)c(Cl)c1 | -5% | . | . | -5% | .
C/C(=C\c1ccccc1)CN1CCN(C)CC1 | 7% | 2% | -14% | -8% | 0.052µM*
CCc1ccc(/C=C2/C(=O)NC(=O)N2C(C)=O)cc1 | 2% | 3% | 95% | 11% | 61%
COC(=O)c1c(-c2ccc(C)cc2)csc1NC(=S)NC(=O)c1cc(OC)cc(OC)c1 | -19% | -4% | ? | -23% | 8.3µM*
CCN1CCN(C2=C(NS(=O)(=O)c3ccc(C)cc3)C(=O)c3ccccc3C2=O)CC1 | -4% | 2% | 2.9µM* | -5% | 1.7µM*
Cc1cccc(-n2c(C)nc3ccccc3c2=O)n1 | 13% | -7% | 65% | -2% | 5.2µM*
CCc1ccc(S(=O)(=O)N2CCN(C(=O)c3cccnc3)CC2)cc1 | -1% | 0% | 10% | 2% | -16%
Cc1ccccc1Oc1cc(NC(=O)CCCn2nc(C)c([N+](=O)[O-])c2C)cc([N+](=O)[O-])c1 | -9% | 4% | ? | 8% | 15µM*
CSc1nc(SCC(=O)NCc2ccco2)c2c3c(sc2n1)CN(C)CC3 | . | 26% | . | -13% | .
CCN1C(=O)[C@H]2[C@@H](c3ccc(-c4ccc(C(C)=O)cc4)c(OC)c3)N[C@@](Cc3ccccc3)(C(=O)OC)[C@H]2C1=O | -6% | . | 8.3µM* | -17% | 9.3µM*
COC(=O)C1=CN(C(C)C)C=C(C(=O)OC)C1c1cc(Br)c(OC)c(OC)c1 | 5% | -28% | 4.7µM* | 4% | 7.4µM*
O=S(=O)(c1ccc(F)c(F)c1F)N1CCN(C(=S)Nc2ccccc2)CC1 | -3% | . | 2.3µM* | -4% | ?
CN[C@H]1C[C@H]2c3[nH]c4ccc(-c5ccc(OC)cc5)cc4c3CCN2C(=O)[C@H]1[C@H](C)O | . | . | . | -1% | .
CCOc1ccc(-n2cnc3scc(-c4ccc(OC)c(OC)c4)c3c2=O)cc1 | 3% | -1% | ? | -11% | 2.6µM*
Cc1ccccc1CN1CCCOCCS1(=O)=O | 0% | 4% | ? | -4% | 27%
CNC(=O)CSc1nnc(-c2ccco2)n1-c1cccc(OC)c1 | 0% | 8% | -13% | 3% | 2.1µM*
CC(C)(C)NC[C@H](O)COc1cccc2c1CCCC2=O | . | . | -78% | 16%[18.4 µM] | 1%
CCCCCCCCN1C(=O)[C@H](CC(=O)NCCc2ccccc2OC)C[C@@]2(C(=O)OC)CC(C)(C)CC=C12 | . | . | . | 0% | .
Cc1cccc(CN2CCN(C(=O)CCl)CC2)c1 | -11% | 8% | 1.2µM* | -8% | 0.074µM*
Cc1cc(C)c2c(SCc3ccc(Cl)cc3Cl)nc(N)nc2n1 | . | -3% | . | . | .
CCC(C)[C@H](N)C(=O)NC[C@H]1CC[C@H](C(=O)N[C@@H](Cc2ccccc2)C(=O)O)CC1 (some centres not stated) | 1% | 6% | 7% | 11% | 15%
O=C(Cn1cnc2scc(-c3ccc(F)cc3)c2c1=O)NCC(c1ccco1)N1CCCC1 (configuration not stated) | -2% | . | -2% | 5% | ?

Compound activity: PubChem, National Center for Advancing Translational Sciences (NCATS)
